Reference: PubChem BioAssay (NCATS)
Results filed as inconclusive are left out. The call rests on the fitted dose curve; in most records, active means well fitted curve in either direction with a large enough effect (not every such curve was filed as active); inconclusive means small, poorly fitted or top-dose-only effect, or another doubt; inactive means flat fitted curve, though single readings scatter.

experiment: NFAT Signaling Pathway (AID 444); conditions: Jurkat NFAT-bla M1, carbachol, beta-lactamase ratio, 5 h; at 7.69 µM (top of the series) unless noted
Text: NCGC Assay Overview: The nuclear factor of activated T cells (NFAT) family of transcription factors has been found primarily in most immune system cells and some other non-immune cells. NFAT plays the immunomodulatory role, primarily in T-cell activation and differentiation. NFAT target genes are also involved in the regulation of apoptosis and differentiation in non-immune cell types. The NFAT sequence was engineered to the upstream of the ?-lactamase reporter gene and transfected into Jurkat cells with co-transfection of muscarinic receptor1 [provided by Invitrogen Corp]. When an extracellular stimulus, such as carbachol, binds to the GPCR M1 receptor, it stimulates a signaling cascade that activates NFAT response element and ?-lactamase expression by phosphorylating the NFAT binding protein. This cell based ?-lactamase reporter gene assay can accurately monitor any changes occurring along the NFAT pathway, and can be used for screening small molecule inhibitor or activator upon activation by carbachol EC50 concentration. A small molecular library were screened in a titration series resulting in AC50s (can be either IC50s or EC50s).
NCGC Assay Protocol Summary: The cells were prepared in RPMI 1640 medium containing 0.1% dialyzed FBS and 25 mM HEPES at 1.6 x 10^6cell/ml. The assay was performed in 1536-well plate format as follows: 5 ul of cell preparation 23 nl of compounds 1ul of carbachol (final concentration 1 uM) Briefly centrifuge the plates and incubate at 37 °C for 5 hours 1 ul of CCF4 dye mixture Incubate the plates at RT for 1 hour Read the plate in EnVision plate reader (Ex= 405nm, and Em1=460nm and Em2=530nm). The %Activity was determined from the ratio of 460nm/530nm. Data normalization and AC50 calculations were accomplished using GeneData software.
On the % scale 0 is the no-effect control and ±100 the full control effect.

Activity change, negative = inhibition, inactive:
CN(C)c1nc(-c2ccc3c(c2)OCO3)nc2ccccc12 -16.9%
CN(C)C(=O)c1ccc(-c2ccc3ncnc(Nc4ccc(F)cc4)c3c2)cc1 24.8%
COc1ccccc1-c1nc(N2CCN(C)CC2)c2ccccc2n1 4.89%
c1ccc2c(NCCN3CCOCC3)nc(-c3ccc4c(c3)OCO4)nc2c1 12.2%
Cc1ccccc1-c1ccc2ncnc(N3CCOCC3)c2c1 20.5%
O=C(O)CC1Sc2nc3ccccc3n2C1=O (stereo not given) 6.71% [at 17.2 µM]
CCNc1ncc2nc(C)c(=O)n(CCc3ccccc3)c2n1 -12.8%
c1ccc(Nc2nc(-c3ccoc3)nc3ccccc23)cc1 2.6%
Cc1cccc(CNc2ncncc2-c2ccccc2C)c1 -10.9%
FC(F)(F)c1ccccc1-c1nc(NCc2cccnc2)c2ccccc2n1 3.45%
CCNc1ncc2nc(-c3cccs3)c(=O)n(CCC#N)c2n1 -2.96%
COc1ccc2[nH]cc(CCNc3cc(-c4ccccc4OC)ncn3)c2c1 -7.55%
COCCn1c(=O)c(CCc2ccccc2)nc2cnc(OCc3ccccc3)nc21 4.34%
COc1ccccc1CNc1ncncc1-c1ccc2c(c1)OCO2 -11.1%
COc1cccc(-c2nc(NCc3cccnc3)c3ccccc3n2)c1 27.1%
Cc1cnc(CNc2ncnc3ccc(-c4ccccc4Cl)cc23)cn1 7.91%
Cc1cnc(CNc2ncnc3ccc(-c4ccccc4C)cc23)cn1 -7.95%
CC(C)OC(=O)C(C#N)c1nc2ccccc2nc1N1CCCC1 (stereo not given) -13.2% [at 17.2 µM]
O=c1cnc2cnc(Oc3ccccc3)nc2n1Cc1cccs1 -1.41%
Clc1ccccc1-c1nc(Nc2ccncc2)c2ccccc2n1 8.97%
COc1cccc(-c2nc(NCCN3CCOCC3)c3ccccc3n2)c1 -2.08%
CN(C)C(=O)c1ccc(-c2cc(NCc3ccccc3)ncn2)cc1 27.8%
COc1ncc2nc(-c3cccs3)c(=O)n(CCC#N)c2n1 8.94%
CN(C)C(=O)c1ccc(-c2nc(N3CCOCC3)c3ccccc3n2)cc1 21.6%
c1ccc2c(NCCN3CCOCC3)nc(-c3ccoc3)nc2c1 -7.47%
COc1ccc2[nH]cc(CCNc3ncnc4ccc(-c5ccccc5OC)cc34)c2c1 20.2%
COc1ccccc1-c1nc(NC2CC2)c2ccccc2n1 -13.9%
Cn1cc(-c2nc3cnc(N4CCNCC4)nc3n(C3CC3)c2=O)c2ccccc21 28.9%
CN(C)c1ccc(-c2cc(N(C)Cc3ccco3)ncn2)cc1 3.68%
CCNc1ncc2nc(-c3ccccc3)c(=O)n(CCC#N)c2n1 27.9%
COc1ccccc1CNc1ncncc1-c1ccccc1Cl -21.7%
CN1CCN(c2ncc3nc(CCc4ccccc4)c(=O)n(Cc4cccs4)c3n2)CC1 4.5%
COc1ncc2nc(-c3ccccc3)c(=O)n(CCc3ccccc3)c2n1 -3.72%
COCCn1c(=O)c(-c2cccc(C#N)c2)nc2cnc(Oc3cccc(Cl)c3)nc21 -4.85%
CN1CCN(c2ncc3nc(-c4cn(C)c5ccccc45)c(=O)n(CCC#N)c3n2)CC1 23.5%
COc1ccc2[nH]cc(CCNc3ncncc3-c3cccc(C#N)c3)c2c1 -10.2%
COc1ccccc1CNc1ncnc2ccc(-c3ccc(C(=O)N(C)C)cc3)cc12 14.5%
O=C(/C=N/O)NCCCN1CCOCC1 14.3% [at 17.2 µM]
CN(C)c1ncc2nc(CCc3ccccc3)c(=O)n(CCc3ccccc3)c2n1 -22.4%
COc1ncc2nc(-c3ccccc3)c(=O)n(Cc3cccs3)c2n1 -14.6%
